Compounds with a hit are over-represented: about 1.7% of the library has one in this group of screens.
BJeLR viability: MLPCN primary cell-based screen for lethality selective to Ras in HRASV12 cells | BJeLR (HRASV12) viability, CellTiter-Glo ATP luminescence, 48 h | inhibition, % (test concentration not listed) | 300,000 compounds, 0.17% hits; in the data active = inhibition above about 50%
PrP 5UTR inh: inhibition of PrP 5' UTR reporter expression. cell-based PrP 5' UTR mRNA reporter, plate reader. inhibition, % (test concentration not listed). 340,000 compounds, 0.35% hits. AID 488862, 2010; in the data active = inhibition above about 52%
SSB-PriA inh: inhibitors of Klebsiella pneumoniae PriA binding to SSB C-terminal tail, primary screen, biochemical, AlphaScreen. AlphaScreen SSBct-PriA binding, biotinylated peptide. inhibition, % at 33 µM. 430,000 compounds, 0.6% hits. AID 1272365, 2023; in the data active = inhibition mostly above about 37%, no sharp cut-off; inactive = mostly below about 20%
PfHsp40 rescue: rescue of yeast from PfHsp40 toxicity, primary screen, S. cerevisiae, ATP luminescence. S. cerevisiae expressing PfHsp40, growth rescue. growth rescue, % at 12.5 µM. 340,000 compounds, 0.68% hits; in the data active = growth rescue above about 28%, passing the limit was not always enough;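 also: yeast W303a lacking pdr1 and pdr3 grown in galactose medium; growth measured after three days at 30 °C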
Y pestis TopoI: Yersinia pestis topoisomerase I inhibitors, primary screen, biochemical, cleavage product accumulation, plate reader, single point; Y. pestis Topo-I cleavage product accumulation; DNA topoisomerase I (Yersinia pestis CO92); activity, % at 10 µM; 360,000 compounds, 0.064% hits; in the data active = activity above about 50%, passing the limit was not always enough
PrPC TRFRET: inhibitors of human cell surface prion protein PrPC, primary screen, cell-based, TR-FRET; Major prion protein (Homo sapiens), P04156; TR-FRET read-out; inhibition, % at 13.8 µM; 370,000 compounds, 0.43% hits; AID 720596, 2013; in the data active = inhibition above about 24%
Of the large screens only hits and unclear results are named; the others gave an inactive call.

CCCCCCC[C@@H](C/C=C/CCC(=O)N(C)C/C(=C/Cl)C/C(=C\C(=O)N1CC(OC)=CC1=O)OC)OC	PfHsp40 rescue 37 (no result: BJeLR viability)
Cn1c(SCC(=O)N2CCc3ccccc3C2)nnc1-c1cccs1	none
CC(=O)Nc1ccc(S(=O)(=O)Nc2cccc3cccnc23)cc1	none
CC(O)C1C=C/C=C/C(=O)OC2CC3OC4C5OC5(C)C(O)CC4(COC(=O)C(O)C(C)CCO1)C2(C)C31CO1 (stereo not drawn)	none (no result: BJeLR viability, PrP 5UTR inh, PfHsp40 rescue, Y pestis TopoI, PrPC TRFRET)
N#Cc1c2ccc(O)cc2n2ccccc12	PfHsp40 rescue 55
O=C1N(c2ccc3c(c2)OCCO3)C(c2ccccc2)C1(F)F (stereo not drawn)	PfHsp40 rescue 43
CCOC(=O)c1c(SCc2c(F)cccc2Cl)nc(=O)[nH]c1C	none (no result: BJeLR viability, PrP 5UTR inh, PfHsp40 rescue, Y pestis TopoI, PrPC TRFRET)
CCCCCc1ccc(OCCCC[n+]2ccccc2)c(CCCCC)c1	PfHsp40 rescue 135 (no result: PrPC TRFRET)
COc1ccc(N=NC2C(=O)N(c3ccccc3)N=C2C)cc1 (stereo not drawn)	SSB-PriA inh 43
COc1ccc(S(=O)(=O)N(CC(=O)N/N=C/c2cccs2)c2cc(C)cc(C)c2)cc1OC	PfHsp40 rescue 48 (no result: SSB-PriA inh)
CCCCCNC(=O)CCc1csc(NC(=O)Nc2cccc(Cl)c2)n1	none (no result: BJeLR viability, PrP 5UTR inh, PfHsp40 rescue, Y pestis TopoI, PrPC TRFRET)
COc1ccc(Br)cc1C1NC(=O)NC1=O (stereo not drawn)	SSB-PriA inh 47 (no result: BJeLR viability, PrP 5UTR inh, PfHsp40 rescue, Y pestis TopoI, PrPC TRFRET)
CC(C)CS(=O)(=O)C1CN(C(=O)c2nc3ccccc3s2)C1	none (no result: BJeLR viability, PrP 5UTR inh, PfHsp40 rescue, Y pestis TopoI, PrPC TRFRET)
CCOc1cc(C(=O)OCn2c(SC)nnc(C)c2=O)cc(OCC)c1OCC	none (no result: BJeLR viability, PrP 5UTR inh, PfHsp40 rescue, Y pestis TopoI, PrPC TRFRET)
O=S(=O)(c1ccc(Oc2ccccc2Cl)cc1)N1CCN(c2ccccc2)CC1	none (no result: BJeLR viability, PrP 5UTR inh, PfHsp40 rescue, Y pestis TopoI, PrPC TRFRET)
COc1ccc(/C=C/C(=O)N(C)CC(=O)Nc2cccc(F)c2)cc1S(=O)(=O)N1CCCCC1	none (no result: BJeLR viability)
O=[N+]([O-])c1cccnc1Sc1ccc(Br)cc1	SSB-PriA inh 48
Cc1ccc(C=Nn2c(-c3ccccn3)n[nH]c2=S)o1	SSB-PriA inh 72 (no result: BJeLR viability, PrP 5UTR inh, PfHsp40 rescue, Y pestis TopoI, PrPC TRFRET)
CSc1ccc(S(=O)(=O)NC2CC3CCC2C3)cc1 (stereo not drawn)	PfHsp40 rescue 78
Cc1ccc(Sc2ncccc2[N+](=O)[O-])cc1	none
COC(=O)c1ccc(CN2CC(c3nc(-c4cccc(Cl)c4)no3)C2)cc1	none (no result: BJeLR viability, PrP 5UTR inh, PfHsp40 rescue, Y pestis TopoI, PrPC TRFRET)
Cc1cc(C(O)CCNC(=O)C2CC=CCC2)c(C)o1 (stereo not drawn)	none (no result: BJeLR viability, PrP 5UTR inh, PfHsp40 rescue, Y pestis TopoI, PrPC TRFRET)
Cc1ccc(-c2csc(N/N=C\c3ccc(F)cc3)n2)cc1	none (no result: BJeLR viability, PrP 5UTR inh, PfHsp40 rescue, Y pestis TopoI, PrPC TRFRET)
NC(=NOC(=O)CCC1CCCC1)c1ccc(Cl)cc1	none (no result: BJeLR viability, PrP 5UTR inh, PfHsp40 rescue, Y pestis TopoI, PrPC TRFRET)
COc1ccccc1N1CCN(CCNC(=O)c2ccc(F)c(F)c2)CC1	none (no result: BJeLR viability, PrP 5UTR inh, PfHsp40 rescue, Y pestis TopoI, PrPC TRFRET)
COc1ccc(S(=O)(=O)CCCC(=O)Nc2ccc(-c3nc4ccccc4o3)cc2)cc1	none (no result: BJeLR viability, PrP 5UTR inh, PfHsp40 rescue, Y pestis TopoI, PrPC TRFRET)
CCS(=O)(=O)N1CCCc2cc(NS(=O)(=O)c3c(C)n[nH]c3C)ccc21	none (no result: BJeLR viability, PrP 5UTR inh, PfHsp40 rescue, Y pestis TopoI, PrPC TRFRET)
S=c1[nH]nc(-c2ccccn2)n1N=Cc1ccccc1	SSB-PriA inh 74 (no result: BJeLR viability, PrP 5UTR inh, PfHsp40 rescue, Y pestis TopoI, PrPC TRFRET)
S=c1[nH]nc(-c2ccccn2)n1N=Cc1ccc(Cl)cc1	none (no result: BJeLR viability, PrP 5UTR inh, PfHsp40 rescue, Y pestis TopoI, PrPC TRFRET)
CCCCn1c(NS(=O)(=O)c2ccc(Cl)cc2)c(C(=O)OCC)c2nc3ccccc3nc21	SSB-PriA inh 68 (no result: BJeLR viability, PrP 5UTR inh, PfHsp40 rescue, Y pestis TopoI, PrPC TRFRET)
O=C(Nc1cccc2cccnc12)C1CCN(c2cc(-n3cncn3)ncn2)CC1	none (no result: BJeLR viability, PrP 5UTR inh, PfHsp40 rescue, Y pestis TopoI, PrPC TRFRET)
CCC1(CC)Cc2ccccc2-c2nc(NN)[nH]c(=O)c21	none
COc1ccc(Nc2nc(NC(C)(C)C)nc(N3CCCC3)n2)c(OC)c1	SSB-PriA inh 44
COc1ccc(NC(=O)CN(C)C(=O)/C=C/c2ccc(S(=O)(=O)N3CCCCCC3)cc2)cc1	Y pestis TopoI 77
O=[N+]([O-])c1ccc(O)c(C=Nc2cccc3ncccc23)c1	SSB-PriA inh 68
COc1ccc(C)cc1S(=O)(=O)Nc1ccc2c(c1)CN(C(=O)c1ccco1)CC2	none (no result: BJeLR viability, PrP 5UTR inh, PfHsp40 rescue, Y pestis TopoI, PrPC TRFRET)
Cc1ccccc1C=Nn1c(-c2ccccn2)n[nH]c1=S	SSB-PriA inh 59 (no result: BJeLR viability, PrP 5UTR inh, PfHsp40 rescue, Y pestis TopoI, PrPC TRFRET)
CCn1nnc(-c2ccccc2NC(=O)c2ccc(-n3cnnn3)cc2)n1	PfHsp40 rescue 71
CC(C)OC(=O)c1ccc(NCc2cc(O)ccc2O)cc1	none (no result: BJeLR viability)
CCOC(=O)C1SC2(C(F)F)CC1(O)c1c(c(OC)c3occc3c1OC)O2 (stereo not drawn)	PfHsp40 rescue 38
COC[C@H]1OC(=O)c2coc3c2[C@@]1(C)C1=C(C3=O)[C@@H]2CCC(=O)[C@@]2(C)C[C@H]1OC(C)=O	PfHsp40 rescue 123 (no result: BJeLR viability)
O=C(COC(=O)c1ccccc1C(=O)c1ccccc1)Nc1ccc(SC(F)F)cc1	PfHsp40 rescue 94
